SMILES strings stand for the structures. Unmarked numbers belong to inactive results. How the calls were made is not given here.

Sequence of Pantothenate synthetase (Mycobacterium tuberculosis (strain ATCC 25618 / H37Rv)) (P9WIL5 whole entry, looked up): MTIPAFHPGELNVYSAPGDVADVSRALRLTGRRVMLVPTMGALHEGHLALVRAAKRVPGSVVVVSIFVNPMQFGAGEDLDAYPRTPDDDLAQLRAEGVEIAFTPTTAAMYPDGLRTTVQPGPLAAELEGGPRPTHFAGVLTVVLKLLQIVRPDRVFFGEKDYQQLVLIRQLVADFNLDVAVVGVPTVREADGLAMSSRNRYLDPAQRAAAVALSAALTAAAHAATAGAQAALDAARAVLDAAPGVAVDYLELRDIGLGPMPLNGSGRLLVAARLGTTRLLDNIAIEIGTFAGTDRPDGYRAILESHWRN

The assay concerns the target Pantothenate synthetase (Mycobacterium tuberculosis (strain ATCC 25618 / H37Rv)) (UniProt P9WIL5). Nature of the assay: Recombinant Mtb pantothenate synthetase (PanC) inhibitors, coupled enzyme, confirmatory (AID 375).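 Further: 0% = full reaction with vehicle and 100% = no enzyme background.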 As to conditions: coupled enzyme assay; at 10 µM, stronger effect = higher value.
Broadly, the inhibition is the relative decrease from the control value, in per cent. As for `CCOCCCNC(=O)c1ccc2c(c1)ncn2C1CCCC1`, the inhibition was 5%. Regarding `COC(=O)[C@@H](N)Cc1ccc(O)cc1`, the inhibition is 0%. With `Cc1ccc(NC(=O)CS(=O)CC(=O)NCC2CCCO2)cc1` (configuration not stated) the figure was 0%; with `CCOc1ccccc1N(CC(=O)NC1CCCC1)C(=O)CCCC(=O)Nc1ccccn1`, 5%; with `CCOC(=O)C(NC(=O)C1CCCN1C(=O)OCc1ccccc1)C(=O)OCC` (configuration not stated), 4%. With `CCCCOc1ccccc1C1C(C(N)=O)=C(C)Nc2nnnn21` (configuration not stated) the figure was 0%. On to `COc1cc(NC(=O)Nc2cccc(Cl)c2)c(OC)cc1NC(=O)CN1CCCCC1`, for which the inhibition is 2%. On to `CC1Cc2ccccc2N1C(=O)c1cnsn1` (configuration not stated), for which the inhibition is 0%. The same measure for `O=C(c1cc(-c2cccc(O)c2)on1)N1CCN(C(c2ccccc2)c2ccccc2)CC1`: 8%. As for `CCN(C(=O)c1ccnc(C(C)(C)C)c1)c1ccccc1`, the inhibition was 0%.

Consider `COc1ccccc1NC(=O)CSc1nnc(Cc2cccn2C)n1-c1ccc(F)cc1`, for which the inhibition was 0%. As for `CCOC(=O)N1CCN(C(=O)c2ccc3nc4cc(Cl)ccc4c(=O)n3c2)CC1`, the inhibition was 8%. For `Cc1cc(C)c(S(=O)(=O)N(C)CC(N)=O)c(C)c1`, the inhibition was 0%. With `c1cncc(C2Nc3ccccc3-c3nc4ccccc4n32)c1` (configuration not stated) the figure was 7%; with `Cc1ccc(NCC(O)C(O)C(O)CO)cc1C` (configuration not stated), 0%; with `Cc1cccc(N2CCN(C(=O)Cn3nc(Cc4ccncc4)c4ccccc4c3=O)CC2)c1C`, 4%.

For the compound `Cc1coc2cc3oc(=O)c4c(c3cc12)CCC4`, the inhibition was 11%.
